Bioassay records from PubChem.
Rows were chosen to be rich in hits. Some 19% of all compounds tested hit in one or more screens of this group.
IL-1B inflam inh = qHTS for Inhibitors of Inflammasome Signaling: IL-1-beta AlphaLISA Primary Screen. actives 4.7% (n = 360,000). activity change, % at 57.5 µM. THP-1 LPS/ATP IL-1B secretion, AlphaLISA, 16 h; hits give low values; in the data active = activity change below about -50%; inconclusive = mostly about -30% to -49%; note: % is set by controls: 0 for no effect and ±100 for the full control effect
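THP-1 cells pretreated 1 hr with compounds (up to 57.5 uM final), then stimulated with LPS (250 ng/mL final) plus ATP (1.25 mM final); secreted IL-1B measured by AlphaLISA after 16 hr, decreased signal indicating inhibition.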
TDP1 cell noCPT = qHTS for Inhibitors of human tyrosyl-DNA phosphodiesterase 1 (TDP1): qHTS in cells in absence of CPT | DT40 Tdp1-/- hTDP1 cells, no CPT, ATP luminescence, 48 h | Potency, µM (doses to about 46.2 µM), for the others: at the top dose activity change, negative = growth inhibition, most hits filed as inhibitors | actives 15% (n = 420,000); note: potency is the fitted concentration of half-maximal effect; % is set by controls: 0 for no effect and ±100 for the full control effect; nearly all actives have a fitted effect of over 55% in size
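Stably hTDP1-transfected Tdp1-null chicken DT40 cells were treated with library compounds minus camptothecin and grown for at least 48 hr at 37 °C, after which cellular ATP was quantified by luminescence.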
MCF10A rerep = A quantitative high throughput screen for small molecules that induce DNA re-replication in MCF 10a normal breast cells | Potency, µM (highest dose often 46.1 µM), inactives show top-dose activity, positive = re-replication, hits mostly activators | MCF 10A DNA re-replication, Hoechst nuclear intensity, 48 h | actives 2.9% (n = 350,000) | AID 624296, 2012; note: potency is the fitted concentration of half-maximal effect; % of control where 0% means no effect; nearly all actives have a fitted effect of over 50% in size
BCR signal inh = qHTS Assay to Find Inhibitors of Chronic Active B-Cell Receptor Signaling; actives 0.05% (n = 340,000); ABC-DLBCL IkBa-CBG/CBR reporter, luminescence ratio, 4 h; AID 493014, 2011; Potency, µM (top dose mostly 46.1 µM), inactives show at the highest dose activity change, negative = inhibition, hits mostly inhibitors; active = well fitted inhibition curve with a large enough effect in the signal ratio, with a control signal flat, not every such curve was filed as active; inconclusive = small, poorly fitted or top-dose-only effect, or effect the other way, or a change in a side signal; the % refers to the signal ratio;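 note: potency is the fitted concentration of half-maximal effect; plate controls were basal doxycycline-induced cells for no effect and cells given 10 µM MG132 for full effect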
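Doxycycline induced both beetle luciferases in TMD8 lymphoma cells; IKK-driven degradation limits the IkappaBalpha-fused green signal, while red luminescence normalises for cell number and nonspecific effects. Compounds tested up to 46 uM, 4 hrs.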
SW480 rerep = A quantitative high throughput screen for small molecules that induce DNA re-replication in SW480 colon adenocarcinoma cells; SW480 DNA re-replication, Hoechst DNA content imaging, 48 h; Potency, µM (top dose mostly 46.1 µM), for inactives: at the highest dose re-replication activation, most hits filed as activators; actives 1.8% (n = 340,000); AID 624297, 2012; note: potency is the fitted concentration of half-maximal effect; % of control where 0% means no effect; nearly all actives have a fitted effect of over 55% in size
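Image-based read-out: total Hoechst fluorescence of nuclei (405 nm excitation, 500-530 nm emission), with hits raising the fraction of high-intensity nuclei. SW480 colon cells incubated 48 hr with compounds at 37 C.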
DT40 TDP1 CPT = qHTS for Inhibitors of human tyrosyl-DNA phosphodiesterase 1 (TDP1): qHTS in cells in presence of CPT; Potency, µM (titrated, usually from 46.2 µM), for the others: at the top dose activity change, negative = growth inhibition, actives largely listed as inhibitors; actives 12% (n = 420,000); chicken DT40 Tdp1-/-;hTDP1 cells + 20 nM CPT, ATP luminescence, 48 h; note: potency is the fitted concentration of half-maximal effect; % is set by controls: 0 for no effect and ±100 for the full control effect; nearly all actives have a fitted effect of over 55% in size
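Chicken DT40 Tdp1-/- cells complemented with human TDP1, 400 cells/well, exposed to compounds plus 20 nM camptothecin for at least 48 h at 37 C; viability read as ATP content by CellTiter-Glo luminescence.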
Numbers without * were called inactive; ? = inconclusive; nt = no result shown; ! = not active in a repeat; [ ] = another dose, or the depositor's remark. Unless noted, calls come from the whole dose curve; as a rule, active = well fitted curve in the direction sought with a large enough effect; inconclusive = small, poorly fitted or top-dose-only effect, or another doubt; inactive = no such curve, though single readings can be large; an effect the other way counts as inactive or inconclusive.

SMILES	IL-1B inflam inh	TDP1 cell noCPT	MCF10A rerep	BCR signal inh	SW480 rerep	DT40 TDP1 CPT
O=[N+]([O-])c1cccc(CN2CCN(Cc3ccc(Cl)cc3)CC2)c1	-21.2	16.4µM*	-2.2%	-2.8%	-0.3%	?
Nc1c(C(=O)NCc2ccco2)c2nc3ccccc3nc2n1CCN1CCCCC1	-63.3*	23.1µM*	-3.8%	?	-2.4%	23.1µM*
CC1(C)CSC(=NCc2ccccc2)N1	21.2	-7.0%	?	-0.6%	-42.5%	1.5%
Cn1c(=O)oc2cc(S(=O)(=O)N3CCCC(C(=O)N4CCN(c5ccc(Cl)cc5)CC4)C3)ccc21 (configuration not stated)	nt	1.3µM*	nt	nt	nt	5.17µM*
COC(=O)c1c(OCc2cccnc2)cc(=O)n2c1CCN(Cc1cc3c(cc1Cl)OCO3)CC2	nt	18.4µM*	nt	nt	nt	?
CCOc1cc2c(cc1OCC)-n1cccc1C(c1cccc(F)c1F)NC2 (configuration not stated)	-17.2	23.1µM*	?	?	1.3%	?
Cc1cc(OCC(=O)N[C@H](C(=O)O)c2ccccc2)c2c3c(c(=O)oc2c1)CCC3	4.0	-5.9%	-10.3%	-1.2%	-29.2%	-4.1%
O=C(O)/C=C/CO	nt	-4.2%	nt	nt	nt	-3.2%
O=C1CC2OCC=C3CN4CC[C@@]56c7ccccc7N1C5C2C3CC46 (some centres not stated)	nt	-11.9%	nt	nt	nt	nt
NCC(CP(=O)(O)O)c1ccc(Cl)cc1 (configuration not stated)	nt	-9.3%	nt	nt	nt	-3.6%
CCOc1cc2c(cc1OCC)-n1cccc1C(c1ccccc1O)NC2 (configuration not stated)	-4.0	?	7.3%	-16.2%	-19.6%	23.1µM*
CCOc1cc2c(cc1OCC)-n1cccc1C(c1ccccc1OC)NC2 (configuration not stated)	-85.1*	25.9µM*	4.8%	?	?	?
Cc1cccc(-n2c(C)nc3ccccc3c2=O)n1	-0.7	-2.2%	1.5%	?	0.6%	0.2%
CCCN(CCC)C(=O)Cc1c(-c2ccc(Cl)cc2)nc2ccc(Cl)cn12	nt	?	nt	nt	nt	-7.7%
CCOP(=O)(c1ccccc1)c1nc(-c2ccc(F)cc2)oc1N1CCCCC1 (configuration not stated)	?	20.6µM*	6.8%	-0.1%	3.5%	13µM*
c1ccc(CNc2c3c(nc4ccccc24)CCC3)cc1	-93.2*	14.6µM*	?	25.4%	14.3%	?
COC(=O)C1=C(c2cccc(C#N)c2)C[C@@H]2CC[C@H]1N2C(=O)N1CCC(C)CC1	-16.9	23.1µM*	-2.2%	1.3%	-11.7%	16.4µM*
COc1ccc(C(=O)C2CCCN(CCc3ccccc3)C2)cc1OC (configuration not stated)	-3.4	18.4µM*	nt	nt	nt	?
C=CCCC1(CC(C)C)C(=O)NC(=S)NC1=O	8.4	10.6%	1.8%	nt	-4.2%	-6.7%
O=C(NC(=O)c1ccccc1Cl)Nc1ccc(OC(F)(F)F)cc1	nt	-4.8%	nt	nt	nt	-12.9%
Cc1ccc(OCC(=O)N2CCN(Cc3cccnc3)CC2)cc1	-5.3	0.2%	3.9%	0.5%	6.9%	-25.3%
COc1ccc(NC(=O)N2C[C@@H]3C[C@@H](C2)c2cccc(=O)n2C3)cc1	8.2	1.9%	5.3%	-2.0%	-36.7%	12.5%
COc1ccc(OC)c([C@@H](O)[C@H](C)N)c1	nt	-15.0%	nt	nt	nt	-26.2%
CCCCCCC(=O)N/N=C/c1c(O)n(CCCC)c(=S)[nH]c1=O	120.9	18.4µM*	19.3%	16.8%	-22.1%	?
Nc1c(C(=O)NCC2CCCO2)c2nc3ccccc3nc2n1Cc1ccco1 (configuration not stated)	-71.5*	?	2.59µM*	?	13µM*	?
SMILES	IL-1B inflam inh	TDP1 cell noCPT	MCF10A rerep	BCR signal inh	SW480 rerep	DT40 TDP1 CPT
COC(=O)CC1(CC(=O)OC)C(=O)N(c2ccccc2)C(=O)N(c2ccccc2)C1=O	16.0	-25.7%	-1.3%	3.1%	-0.9%	12.6%
S=C1Nc2ccccc2Sc2ccccc21	14.2	-10.7%	?	-18.3%	-13.0%	11.1%
COC(=O)C1=C(c2ccc(-c3ccccc3)c(F)c2)C[C@@H]2CC[C@H]1N2C(=O)N1CCC(C)CC1	19.9	4.61µM*	?	?	-4.3%	7.31µM*
C=C[C@@]12CN(C)[C@H]3[C@H]1[C@@]1(C(=O)Nc4ccccc41)C1CC2[C@@H]3CO1	-22.0	15.1%	4.3%	1.4%	12.4%	4.4%
CCc1ccc(-c2nc(CN3CCCC(C(=O)NCc4ccc(C)cc4)C3)c(C)o2)cc1 (configuration not stated)	nt	5.8µM*	nt	nt	nt	8.2µM*
O=C(NCc1ccco1)c1ccc(Cn2c(=O)c3ccccc3n(Cc3cccc(F)c3)c2=O)cc1	190.7	?	11.8%	-0.8%	1.8%	?
Cc1ccccc1Cn1cccc(C(=O)Nc2cc(Cl)ccc2C#N)c1=O	nt	-28.6%	nt	nt	nt	-3.8%
